Screening results deposited in PubChem by The Scripps Research Institute Molecular Screening Center.
M1 antag: antagonists of human M1 muscarinic receptor | CHO-K1 hM1, Fluo-8 calcium fluorescence, ACh EC80 antagonist | inhibition, % at 3 µM | P11229 | actives 1.3% (n = 360,000);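 active means percent inhibition above its own plate's cutoff, namely the mean of that plate's compound wells plus 3 SD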;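 further: peak over basal fluorescence ratio during 140 s after agonist addition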
Target sequence (P11229 whole entry, looked up): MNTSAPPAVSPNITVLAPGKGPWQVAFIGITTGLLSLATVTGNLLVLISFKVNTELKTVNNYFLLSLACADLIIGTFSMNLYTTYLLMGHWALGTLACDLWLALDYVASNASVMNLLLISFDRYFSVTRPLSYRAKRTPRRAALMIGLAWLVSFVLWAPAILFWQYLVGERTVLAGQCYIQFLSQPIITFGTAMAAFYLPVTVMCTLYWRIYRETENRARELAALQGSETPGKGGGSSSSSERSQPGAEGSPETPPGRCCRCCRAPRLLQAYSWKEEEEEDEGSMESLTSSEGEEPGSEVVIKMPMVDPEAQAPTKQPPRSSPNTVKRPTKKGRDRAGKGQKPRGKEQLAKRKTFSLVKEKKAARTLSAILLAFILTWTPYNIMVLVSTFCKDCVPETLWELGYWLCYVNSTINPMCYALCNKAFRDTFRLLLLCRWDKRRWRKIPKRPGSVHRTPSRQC
CHO-K1 Ca antag: counter-screen for M1 antagonists: effect in parental CHO-K1 cells; actives 0.6% (n = 360,000); ATP-induced calcium, Fluo-8 fluorescence; AID 602250; inhibition, % at 3 µM;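 active means inhibition above a per-plate cutoff, the plate's mean sample inhibition plus 3 SD, cut at about 24% in these data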
CHO-K1 Ca PAM: counter-screen for M1 PAMs: effect in parental CHO-K1 cells; ATP EC20, Fluo-8 calcium fluorescence; 0% at ATP EC20, 100% at ATP max; activation, % at 3 µM; actives 0.02% (n = 360,000); AID 602247;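 active means activation above the run cutoff, the mean activation of all test compounds plus 3 SD, cut at about 40% in these data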;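 further: peak over basal fluorescence ratio in a 140 s read after ATP addition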
M1 ag parental: nonselective activator or artifact in parental CHO-K1 cells; actives 0.48% (n = 360,000); activation, % at 3 µM; Fluo-8 calcium fluorescence; scaled to maximal ATP response, vehicle zero; in the data active means activation above about 15%;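 further: untransfected CHO-K1 host cells lacking M1 receptor as counterscreen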
CHRM1 agonist: activates human CHRM1 receptor; actives 0.33% (n = 360,000); AID 588814; activation, % at 3 µM; P11229; CHO-K1 hM1, Fluo-8 calcium fluorescence, agonist mode; 0% DMSO, 100% acetylcholine EC100;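 active means activation above the run's mean compound activation plus 3 SD, cut at about 16% in these data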;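 further: peak over basal fluorescence ratio within a 140 s kinetic read after compound addition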
M1 PAM: human CHRM1 positive allosteric modulation | actives 0.088% (n = 360,000) | CHO-K1 hM1, Fluo-8 calcium fluorescence, ACh EC20; 0% = ACh EC20, 100% = maximal ACh | activation, % at 3 µM; in the data active means activation above about 19%, passing the limit was not always enough
Large screens that a line does not name were inactive; ! = not confirmed by another sample. Rows were chosen to be rich in hits. Some 2.4% of all compounds tested hit in one or more screens of this group.

NS(=O)(=O)c1ccc(CNC(=O)C23CC4CC(CC(C4)C2)C3)cc1	CHO-K1 Ca antag 28
CCOc1ccc2nc(N(CCN(CC)CC)C(=O)c3ccc([N+](=O)[O-])cc3)sc2c1	M1 antag 44
C[n+]1c2cc(N)ccc2cc2ccc(N)cc21	CHO-K1 Ca antag 25!, M1 ag parental 210, CHRM1 agonist 205
Cc1nn(-c2ccccc2)c(C)c1C(=O)OCC(=O)N1c2ccccc2NC(=O)C1(C)C	M1 antag 33
Cn1c(=O)[nH]c(=O)c2c1nc(SCC(=O)O)n2CCc1ccccc1	none
Cc1ccc(O)c(NC(=S)NC(=O)Cc2ccc(Cl)cc2)c1	M1 antag 97, CHO-K1 Ca antag 90, M1 ag parental 58, CHRM1 agonist 79
CC(=O)NC(C)(c1ccccc1)c1nc(/C=C/c2ccccc2)cs1 (stereo not drawn)	none
CN1CCN(C(=O)/C(=C/c2ccccc2)c2ccccc2)CC1	M1 antag 98.5
NC(=S)Cc1nc(-c2ccccc2)cs1	CHO-K1 Ca antag 32
CC(C)(C)Cc1c(-c2ccccc2)nc2ccc(Cl)cn12	M1 antag 27
O=C1C(=O)N(CCCN2CCOCC2)C(c2ccc(Cl)cc2)/C1=C(/O)c1ccc(F)cc1 (stereo not drawn)	none
COc1ncnc2c1ncn2CCCNCc1ccccn1	none
O=C(COc1ccc(S(=O)(=O)Nc2ccc(Cl)cc2)cc1)N1CCOCC1	CHRM1 agonist 18
CC1(C)NC(=O)N(CC(O)COc2cc3ccccc3cc2C(=O)N2CCCCC2)C1=O (stereo not drawn)	none
COc1ccc(C(=O)Nc2ccc(Oc3ncnc4sc(-c5ccccc5)cc34)cc2)cc1OC	M1 ag parental 16.0
CC(=O)Nc1c(NC(C)C)c2ccccc2oc1=O	none
COc1ccc(F)c(CN(C)CC2CCCN(CCc3ccc(F)cc3)C2)c1 (stereo not drawn)	M1 antag 33.1
CCC(C)N1CCN(S(=O)(=O)c2ccc3ccccc3c2)CC1 (stereo not drawn)	none
CCc1cc2c(COC(=O)c3cccc(S(C)(=O)=O)c3)cc(=O)oc2cc1O	none
COC(=O)Nc1ccc(S(=O)(=O)N2CCCC(C(=O)N3CC(C)OC(C)C3)C2)cc1 (stereo not drawn)	M1 ag parental 16
O=C(NCCc1c[nH]c2ccccc12)C1CCC(=O)N(CCc2cccc(F)c2)C1 (stereo not drawn)	none
CCc1nc2ccc(C(=O)N3CCN(c4ccccc4)CC3)cn2c1N(C)CCCc1ccccc1	none
Cc1cc(NC(=O)COC(=O)C2CC(=O)N(c3ccc(C)c(Cl)c3)C2)no1 (stereo not drawn)	none
Cc1ccc(NS(=O)(=O)c2ccc(C(=O)NCc3ccncc3)cc2)cc1	M1 ag parental 15.5, CHRM1 agonist 17.9
O=C(NCC1COc2ccccc2O1)C1CCCN(S(=O)(=O)c2cccc3nsnc23)C1 (stereo not drawn)	none
CC(C)(C)OC(=O)NCCCCCc1nnc(SCC(=O)Nc2cccc(Cl)c2)o1	M1 antag 36
O=C(Nc1cc(Cl)cc(Cl)c1)c1cccnc1	M1 ag parental 18
CCc1ccc(CNC(=O)C2CCCN(c3nnc(C)c4c(C)n(-c5ccccc5)nc34)C2)cc1 (stereo not drawn)	M1 antag 49
CC(C)c1nnc(NC(=O)COc2ccc3c(c2)OCO3)s1	none
CCN(CC)C(=O)C1CCCN(c2ncnc3c2cnn3-c2cccc(C)c2)C1 (stereo not drawn)	none
Cc1nc2c(OCc3cc(Cl)cc(Cl)c3)cccn2c1N(C)C(=O)CCC1CCCC1	M1 antag 38
O=c1c2ccccc2ncn1-c1ccc([N+](=O)[O-])cc1Cl	CHO-K1 Ca antag 24.0
Cc1nc2scc(C)n2c(=O)c1S(=O)(=O)NCC1CCN(Cc2ccc(Cl)cc2)CC1	M1 antag 44
CCOC(=O)C1CCN(C2CCN(Cc3nc(-c4ccccc4)no3)CC2)CC1	none
COC(=O)c1ccc(CO/N=C(\NC(C)=O)c2nonc2NC(C)=O)cc1	CHRM1 agonist 17.0
C=CC[C@@H](CC(=O)N(CCO)Cc1ccccc1)C(=O)NC[C@@H](OC(=O)[C@@H](CC=C)Cc1ccc(F)cc1)c1ccccc1	none
CN(C(=O)CCc1nnc(-c2ccc(-c3ccccc3)cc2)o1)C1CCOCC1	M1 ag parental 17
COc1ccc(NC(=O)Nc2cccc3c2O[C@H](CN(C)C(=O)Nc2ccc(OC)cc2)[C@@H](C)CN([C@H](C)CO)C3=O)cc1	none
COC(=O)c1cc2sc(Cl)cc2n1Cc1nc(-c2ccccc2)oc1C	none
N#Cc1c(NC(=O)CSc2nc(N)cc(=O)[nH]2)sc2c1CCCCCC2	none
Cc1sc2ncnc(N3CCCCC3)c2c1C	none
O=C(Nc1cccc(Cl)c1)OCCOCCOC(=O)Nc1cccc(Cl)c1	none
COc1ccc([C@H]2C[C@H](O)[C@@H](n3cc(-c4ccc(F)cc4)nn3)CN2CC2CCCCC2)cc1	none
Cc1ccc(-c2nn(CC(=O)N(C)C)c(=O)c3ccccc23)cc1S(=O)(=O)N(C)C	M1 PAM 21
CCOC(=O)C1CCN(C(=O)c2sc3nc(-c4ccccc4)cn3c2C)CC1	none
Cc1ccc(SC(=O)c2c([N+](=O)[O-])c(C)nn2C)cc1	M1 antag 62
COc1ccc([N+](=O)[O-])cc1NC(=O)c1cc(C)c(C)o1	CHO-K1 Ca antag 25
O=C(Nc1ccc(-c2nc3cccnc3s2)cc1)c1ccc(Cl)nc1	M1 ag parental 20.8
CCOC(=O)C1(CCCc2ccccc2)CCN(Cc2nccn2CC)CC1	M1 antag 48
CC1(C)C2CC[C@]3(C)C(CC=C4[C@@H]5C[C@@](C)(CO)[C@@H](O)C[C@]56C[C@@H](OC6=O)[C@]43C)[C@@]2(C)CC[C@@H]1O (stereo partly drawn)	none
CN(CCOC(=O)C1c2ccccc2Oc2ccccc21)C(C)(C)C	M1 antag 98
COc1ccc(OC)c(S(=O)(=O)NC2CC(=O)N(c3cccc(F)c3)C2)c1 (stereo not drawn)	none
O=[N+]([O-])c1ccc(CN2CCC(Cc3ccccc3)CC2)cc1	M1 antag 39
O=C(c1cn(-c2ccccc2)nc1-c1ccc(F)cc1)N1CCCCC1	M1 ag parental 16.9
Cc1c(N=C/C=C/c2ccccc2)c(=O)n(-c2ccccc2)n1C	M1 antag 99.9
CCOC(=O)c1nonc1NC(C)=O	none
CCCc1nc(NCc2ccncc2)c2nnn(Cc3ccccc3F)c2n1	none
CCCc1cc(=O)oc2cc(C)cc(OCC(=O)NCCCN3CCOCC3)c12	none
N#CCCN1CCN(CCC#N)C1=S	CHRM1 agonist 16
CCOC(=O)c1ccc(CNCc2ccccc2)cc1	M1 antag 52
